Measured values from PubChem BioAssay AID1159580 (chemical genetic matrix, 2015).
“And” between values parts separate entries of the source, which are not always exact repeats. Equal values may be shown once. Hit rate of the full screen: of about 5,500 compounds, about 2,000 (36%) were called active. About 18% were inconclusive and are not listed. Rule as the data show it: active = normalized growth mostly below about 0.91 (no sharp cut-off); inconclusive = no clear call, values can overlap the other calls; inactive = mostly above about 0.92. This is one part of the list.

Test: chemical genetic growth profiling, strain panel (AID 1159580);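 also: tested at 20 µM; growth read once vehicle control cultures reached saturation at 30 °C; 1 = growth at the plate median or of vehicle wells; lower values mean less growth of the strain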
Details: S. cerevisiae deletion strains, growth OD

Measured: normalized growth

CCN1CCCC(OC(=O)C(c2ccccc2)c2ccccc2)C1 (stereo not drawn)
inactive: locus YAL021C, strain ccr4, stronger effect = lower value 0.978 | locus YAL026C, strain drs2, stronger effect = lower value 0.99 | locus YAL030W, strain snc1, stronger effect = lower value 0.989 | locus YBL061C, strain skt5, stronger effect = lower value 0.982 | locus YBR009C, strain hhf1, stronger effect = lower value 0.992 | locus YBR021W, strain FUR4, stronger effect = lower value 1.03 | locus YBR023C, strain chs3, stronger effect = lower value 0.973 | locus YBR171W, strain sec66, stronger effect = lower value 0.99 | locus YBR229C, strain ROT2, stronger effect = lower value 1.01 | locus YBR231C, strain swc5, stronger effect = lower value 0.989 | locus YBR279W, strain paf1, stronger effect = lower value 0.998 | locus YCL011C, strain gbp2, stronger effect = lower value 1 | locus YCL016C, strain dcc1, stronger effect = lower value 0.973 | locus YCL029C, strain bik1, stronger effect = lower value 1.01 | locus YCL061C, strain MRC1, stronger effect = lower value 0.989 | locus YCL069W, strain vba3, stronger effect = lower value 0.989 | locus YCR088W, strain abp1, stronger effect = lower value 0.978 | locus YDL005C, strain med2, stronger effect = lower value 0.982 | locus YDL035C, strain GPR1, stronger effect = lower value 1.03 | locus YDL040C, strain nat1, stronger effect = lower value 0.98 | locus YDL074C, strain BRE1, stronger effect = lower value 1.01 | locus YDL101C, strain DUN1, stronger effect = lower value 1.01 | locus YDL134C, strain PPH21, stronger effect = lower value 1.02 | locus YDL185W, strain tfp1, stronger effect = lower value 1.01 | locus YDL192W, strain arf1, stronger effect = lower value 1.01 | locus YDR001C, strain nth1, stronger effect = lower value 0.975 | locus YDR069C, strain doa4, stronger effect = lower value 1 | locus YDR101C, strain arx1, stronger effect = lower value 0.992 | locus YDR137W, strain rgp1, stronger effect = lower value 1.01 | locus YDR159W, strain sac3, stronger effect = lower value 0.989 | locus YDR162C, strain NBP2, stronger effect = lower value 1.01 | locus YDR195W, strain ref2 0.963 | locus YDR297W, strain sur2, stronger effect = lower value 0.993 | locus YDR318W, strain mcm21, stronger effect = lower value 1.01 | locus YDR334W, strain swr1, stronger effect = lower value 0.958 | locus YDR335W, strain msn5, stronger effect = lower value 0.963 | locus YDR388W, stronger effect = lower value 1.01 | locus YDR392W, strain spt3, stronger effect = lower value 0.975 | locus YDR502C, strain sam2, stronger effect = lower value 0.999 | locus YEL003W, strain gim4, stronger effect = lower value 0.978 | locus YEL037C, strain rad23, stronger effect = lower value 0.978 | locus YEL061C, strain CIN8 (second series), stronger effect = lower value 0.999 | locus YEL061C, strain CIN8, stronger effect = lower value 1.01 | locus YER015W, strain faa2, stronger effect = lower value 0.974 | locus YER016W, strain bim1, stronger effect = lower value 0.986 | locus YER110C, stronger effect = lower value 1.01 | locus YER111C, strain swi4, stronger effect = lower value 0.978 | locus YER155C, strain BEM2 (second series), stronger effect = lower value 1 | locus YER155C, strain BEM2, stronger effect = lower value 1.01 | locus YER167W, strain BCK2, stronger effect = lower value 1.01 | locus YFR010W, strain ubp6, stronger effect = lower value 0.99 | locus YGL078C, strain dbp3, stronger effect = lower value 1 | locus YGL086W, strain mad1, stronger effect = lower value 1.01 | locus YGL167C, strain pmr1, stronger effect = lower value 0.981 | locus YGL173C, strain kem1, stronger effect = lower value 0.982 | locus YGL227W, strain vid30, stronger effect = lower value 0.997 | locus YGL240W, strain doc1, stronger effect = lower value 0.994 | locus YGL248W, strain PDE1, stronger effect = lower value 1.01 | locus YGL253W, strain hxk2, stronger effect = lower value 0.991 | locus YGR135W, strain pre9, stronger effect = lower value 1 | locus YGR229C, strain SMI1, stronger effect = lower value 1.01 | locus YGR252W, strain gcn5, stronger effect = lower value 0.998 | locus YHR013C, strain ard1, stronger effect = lower value 0.96 | locus YHR027C, strain rpn1, stronger effect = lower value 0.986 | locus YHR030C, strain SLT2, stronger effect = lower value 1.01 and 0.993 | locus YHR079C, strain IRE1 (second series), stronger effect = lower value 1.01 | locus YHR079C, strain IRE1, stronger effect = lower value 0.978 | locus YHR094C, strain hxt1, stronger effect = lower value 1.01 | locus YHR129C, strain ARP1, stronger effect = lower value 1 | locus YHR142W, strain chs7, stronger effect = lower value 0.978 | locus YHR200W, strain rpn10, stronger effect = lower value 1 | locus YIL066C, strain RNR3, stronger effect = lower value 1.01 | locus YIL073C, strain SPO22, stronger effect = lower value 1.08 | locus YIL125W, strain kgd1, stronger effect = lower value 1 | locus YIR030C, strain dcg1, stronger effect = lower value 1.01 | locus YJL092W, strain hpr5, stronger effect = lower value 0.973 | locus YJL095W, strain BCK1 (second series), stronger effect = lower value 0.994 | locus YJL095W, strain BCK1, stronger effect = lower value 0.987 and 0.977 | locus YJL115W, strain asf1, stronger effect = lower value 0.977 | locus YJL129C, strain trk1, stronger effect = lower value 0.964 | locus YJL134W, strain LCB3, stronger effect = lower value 1.01 | locus YJL154C, strain vps35, stronger effect = lower value 0.976 | locus YJL164C, strain tpk1, stronger effect = lower value 1 | locus YJL166W, strain qcr8, stronger effect = lower value 0.982 | locus YJL168C, strain set2, stronger effect = lower value 1.01 | locus YJL187C, strain SWE1 (second series), stronger effect = lower value 1 | locus YJR043C, strain POL32, stronger effect = lower value 1.04 | locus YJR066W, strain TOR1, stronger effect = lower value 0.955
